These results are taken from ChEMBL document CHEMBL4296182, “CO-ADD screening of NIH NCI Diversity Set V”.

The test system of assay [1] is Staphylococcus aureus. In words: Antibacterial activity against Staphylococcus aureus MRSA ATCC 43300 (CO-ADD:GP_020); MIC in CAMBH media using NBS plates, by Resazurin F(560/590). Format: functional. The following applies: Concentration 20 uM, ASSAY_TEST Inhibition of Bacterial Growth, detection method Resazurin, Fluorescence (ex560/em590), MEDIA CAMHB, plate type 384well, CORNING #3640, time 18 hr. In general terms: The colour change of resazurin is a common sign of viable cells or microbes.

The test system of assay [2] is Acinetobacter baumannii. In words: Antibacterial activity against Acinetobacter baumannii ATCC 19606 (CO-ADD:GN_034); MIC in CAMBH media using NBS plates, by Resazurin F(560/590). The class given is functional. The following applies: Concentration 20 uM, ASSAY_TEST Inhibition of Bacterial Growth, detection method Resazurin, Fluorescence (ex560/em590), MEDIA CAMHB, plate type 384well, CORNING #3640, time 18 hr.

Assay [3] has as its system Escherichia coli. As to the kind of experiment: Antibacterial activity against Escherichia coli ATCC 25922 (CO-ADD:GN_001); MIC in CAMBH media using NBS plates, by Resazurin F(560/590). The class given is functional. The conditions noted are these: Concentration 20 uM, ASSAY_TEST Inhibition of Bacterial Growth, detection method Resazurin, Fluorescence (ex560/em590), MEDIA CAMHB, plate type 384well, CORNING #3640, time 18 hr.

Assay [4] deals with Klebsiella pneumoniae. The following applies: Concentration 20 uM; ASSAY_TEST Inhibition of Bacterial Growth; detection method Absorption (OD600); MEDIA CAMHB; plate type 384well; NBS; CORNING #3640; time 18 hr.
Assay [5] deals with Candida albicans. The following applies: 20 µM.
Assay [6] relates to Cryptococcus neoformans. The conditions noted are these: Concentration 20 uM; ASSAY_TEST Inhibition of Fungal Growth; detection method Resazurin; Absorption (OD600-OD570); plate type 384well; NBS; CORNING #3640.

Molecules are shown by their SMILES. For part of these data: Entries with a potency or affinity are not part of this list.

On to `O=C1c2ccccc2C2=C3C(O)=NN=C3CCN12`, for which the Inhibition in assay [1] was 13.67%; in assay [2], 14.87%; in assay [3] it was 4.79%; in assay [4], 9.82%; in assay [5], 5.2%; in assay [6] it was -1.84%.
As to `O=C(c1ccccc1)C1C(c2ccccc2)C1[N+](=O)[O-]` (stereo not given), the Inhibition in assay [1] was 0.24%; in assay [2], 5.31%; in assay [3], -7.09%; in assay [4], 8.34%; in assay [5], 7.18%; in assay [6], -2.68%.
As for `Fc1ccc(-c2cc(-c3cccs3)cc(-c3ccccc3)n2)cc1`, the Inhibition in assay [1] is 2.48%; in assay [2], 12.33%; in assay [3], -3.88%; in assay [4], 7.87%; in assay [5], 6.36%; in assay [6], -7.45%.
As for `Cc1c(COC(=O)NC(C)C)c(COC(=O)NC(C)C)c2n1CS(=O)(=O)C2`, the Inhibition was 22.95% in assay [1]; -7.7% in assay [2]; 11.68% in assay [3]; 15.71% in assay [4]; 3.64% in assay [5]; -8.35% in assay [6].
As for `O=C(O)C1=NN(c2cc(Cl)c(S(=O)(=O)O)cc2Cl)C(=O)C1`, the Inhibition in assay [1] is 10.8%; in assay [2], 12.97%; in assay [3], 19.15%; in assay [4] it was 14.41%; in assay [5], 2.3%; in assay [6], -14.45%.
For the compound `Clc1[nH]cnc2nccc1-2`, the Inhibition was 1.4% in assay [1]; -14.17% in assay [2]; 0.3% in assay [3]; 29.26% in assay [4]; 1.22% in assay [5]; -2.5% in assay [6].
For the compound `CN(C)c1ccc(/C=C(\C#N)C(=O)c2ccccc2)cc1`, the Inhibition in assay [1] is 3.86%; in assay [2] it was -12.37%; in assay [3], 8.74%; in assay [4], 11.84%; in assay [5] it was 4.91%; in assay [6] it was -12.58%.
For the compound `COc1cccc(OCC(O)CN2CCN(c3ccc(Cl)cc3)CC2)c1` (stereo not given), the Inhibition in assay [1] was 13.17%; in assay [2], 4.14%; in assay [3], 2.15%; in assay [4] it was 0.79%; in assay [5], 0.05%; in assay [6], -12.54%.
For `Cn1cnc2ncnn2c1=S`, the Inhibition in assay [1] is 0.31%; in assay [2] it was -8.2%; in assay [3], -1.17%; in assay [4] it was -0.39%; in assay [5] it was 2.7%; in assay [6], -8.45%.
For the compound `Cc1n[nH]c2c([N+](=O)[O-])c(=O)[nH]c(=O)n12`, the Inhibition was 3.86% in assay [1]; -12.95% in assay [2]; 12.3% in assay [3]; 7.43% in assay [4]; 0.29% in assay [5]; -13.65% in assay [6].
On to `O=C1C(Br)=Cc2cccc3cccc1c23`, for which the Inhibition in assay [1] is 13.47%; in assay [2], -14.96%; in assay [3] it was 6.58%; in assay [4], 7.6%; in assay [5], 32.2%; in assay [6], 12.78%.
Turning to `CCn1c2ccccc2c2c3ncc4cccn4c3ccc21`, the Inhibition in assay [1] was -13.6%; in assay [2] it was -8.64%; in assay [3], 1.37%; in assay [4], 9.08%; in assay [5], 32.4%; in assay [6], -7.68%.
On to `Oc1cc(-c2ccc(Cl)cc2)nc2ccccc12`, for which the Inhibition was 0.37% in assay [1]; 13% in assay [2]; -1.34% in assay [3]; 16.07% in assay [4]; 18.1% in assay [5]; 5.32% in assay [6].
For `COc1cc2c(NCCCCCO)ncnc2c(OC)c1OC`, the Inhibition in assay [1] was 13.68%; in assay [2] it was 10.53%; in assay [3], 6.4%; in assay [4], 13.53%; in assay [5] it was 0.91%; in assay [6], -4.07%.
Regarding `N#Cc1c(N)nc(N)nc1Nc1ccc(Br)cc1`, the Inhibition in assay [1] was 13.29%; in assay [2] it was -8.2%; in assay [3] it was -5.32%; in assay [4], 20.88%; in assay [5] it was 2.67%; in assay [6], -16.04%.
Consider `COCC(=O)Oc1cc(-c2ccc(C)cc2C)c(OC(=O)COC)c(-c2ccc(C)cc2C)c1`, for which the Inhibition is 8.14% in assay [1]; -8.27% in assay [2]; 6.56% in assay [3]; 4.04% in assay [4]; 7.18% in assay [5]; -1.11% in assay [6].
As for `CCOC(=O)c1[nH]c(C(=O)O)c(OC(=O)CC)c1C`, the Inhibition was 3.4% in assay [1]; 12.19% in assay [2]; 5.33% in assay [3]; 12.1% in assay [4]; 11.4% in assay [5]; -14.68% in assay [6].
For `O=[N+]([O-])c1ccc(-c2ncc(-c3ccc(Br)cc3)o2)cc1`, the Inhibition in assay [1] is 5.59%; in assay [2] it was 6.16%; in assay [3], 2.7%; in assay [4], 5.71%; in assay [5], 5.85%; in assay [6], -3.69%.
In the case of `CCC(C)c1c(N)n(S(=O)(=O)c2ccc(C)cc2)oc1=O` (stereo not given), the Inhibition in assay [1] is 12.19%; in assay [2], -9.07%; in assay [3] it was 9%; in assay [4], 8.85%; in assay [5] it was 1.8%; in assay [6], -2.18%.
For the compound `c1ccc(-c2nc(-c3nccc4ccccc34)oc2-c2ccccc2)cc1`, the Inhibition in assay [1] was -13.7%; in assay [2] it was -4.32%; in assay [3] it was -16.8%; in assay [4], -4.05%; in assay [5], 15.1%; in assay [6], 12.09%.
Turning to `COc1ccc(Nc2cc(Cl)ccc2C(=O)O)cn1`, the Inhibition in assay [1] is -1.71%; in assay [2], 14.76%; in assay [3], 0%; in assay [4], 20.74%; in assay [5], 22.9%; in assay [6] it was -8%.
In the case of `Oc1c(Cl)cc(Cl)cc1C1Nc2ccccc2-n2cccc21` (stereo not given), the Inhibition is 8.71% in assay [1]; 9.53% in assay [2]; -0.55% in assay [3]; 11.09% in assay [4]; 1.7% in assay [5]; -0.72% in assay [6].
For the compound `CC(C)C(=O)Nc1cccnc1`, the Inhibition in assay [1] is -3.96%; in assay [2], -12.43%; in assay [3] it was 9.68%; in assay [4] it was 6.6%; in assay [5], 0.24%; in assay [6] it was 8.85%.
Take `c1ccc(Sc2ncnc3ccccc23)cc1`: the Inhibition in assay [1] is 3.09%; in assay [2], -14.3%; in assay [3], 12.91%; in assay [4], 8.16%; in assay [5] it was 2.99%; in assay [6], -14.16%.
As for `CCOC(=O)c1c(C)c(C(=O)OCC)n(C)c1C`, the Inhibition in assay [1] was 8.23%; in assay [2] it was 6.43%; in assay [3], -8.3%; in assay [4], 6.99%; in assay [5], 4.68%; in assay [6] it was 10.56%.

As a reminder, the Inhibition is the relative decrease from the control value, in per cent.
